Apoferritin bind – candidate novel general anesthetic via apoferritin binding. P02791. apoferritin/1-aminoanthracene competitive binding, fluorescence. Potency, µM (top dose mostly 77.5 µM), most hits filed as inhibitors. actives 0.074% (n = 350,000). AID 485281; also: nearly all actives have a fitted effect of over 20% in size
Target sequence (P02791 2-175 limits assumed): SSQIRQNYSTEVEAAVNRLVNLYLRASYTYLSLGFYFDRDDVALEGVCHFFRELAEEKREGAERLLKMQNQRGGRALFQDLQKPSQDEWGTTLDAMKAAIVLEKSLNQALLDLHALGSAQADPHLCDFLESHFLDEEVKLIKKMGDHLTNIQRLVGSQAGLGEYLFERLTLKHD
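Horse-spleen apoferritin (10 uM) in 50% saturated 1-aminoanthracene in PBS was incubated 10 min at room temperature with compound. Fluorescence (ex 380, em 535 nm) was normalized to free and bound 1-AMA, with concentration-response fitted by a four-parameter Hill equation.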
IDH1 R132H inh – inhibitors of human mutant IDH1 R132H. O75874. IDH1-R132H enzyme, NADPH consumption, diaphorase/resazurin fluorescence. Potency, µM (doses to about 76.6 µM), hits mostly inhibitors. actives 0.093% (n = 390,000); also: nearly all actives have a fitted effect of over 65% in size
Target sequence (O75874 whole entry R132H, stated change not applied): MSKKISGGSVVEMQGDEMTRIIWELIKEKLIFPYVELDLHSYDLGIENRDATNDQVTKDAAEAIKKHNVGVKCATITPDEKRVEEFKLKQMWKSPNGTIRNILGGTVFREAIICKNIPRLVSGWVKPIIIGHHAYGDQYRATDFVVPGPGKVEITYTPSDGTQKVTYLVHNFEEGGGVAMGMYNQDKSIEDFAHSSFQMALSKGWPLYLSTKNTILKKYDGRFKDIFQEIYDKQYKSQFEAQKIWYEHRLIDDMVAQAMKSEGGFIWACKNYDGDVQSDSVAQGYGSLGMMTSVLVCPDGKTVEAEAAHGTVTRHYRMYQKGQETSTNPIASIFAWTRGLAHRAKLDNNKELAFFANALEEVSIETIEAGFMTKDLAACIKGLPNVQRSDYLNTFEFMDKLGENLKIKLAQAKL
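IDH1-R132H (0.5 ug/mL dispensed) in pH 7.5 Tris buffer was preincubated 30 min with compound, then given a substrate mix of 0.016 mM NADPH and 2 mM alpha-KG for 80 min at room temperature; remaining NADPH was read by diaphorase/resazurin fluorescence.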
Giardia kill – kills Giardia lamblia; Giardia lamblia trophozoite viability; activity change, % at 7.66 µM, hits read low; actives 0.15% (n = 340,000); in the data active = activity change below about -80%; inconclusive = between about -30% and that limit;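 also: parasites exposed to compound for two days anaerobically before the ATP read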
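Trophozoite viability was measured as ATP-dependent luminescence, read 15-30 min after reagent addition. Before that, parasites at 100 cells/well were exposed to compounds for 48 h, anaerobically, at 37 deg C.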
Nrf2 block – blocks Nrf2 signaling | A549 ARE-Fluc reporter, luciferase luminescence, 18-24 h | Potency, µM (series often up to 46 µM), hits mostly inhibitors | actives 2.1% (n = 360,000); also: nearly all actives have a fitted effect of over 60% in size
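Quantitative HTS in A549 cells stably bearing an antioxidant response element-firefly luciferase construct. Inhibition of Nrf2-driven transcription was scored by luminescence after 18-24 h of compound exposure at 37 °C.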
A549 tox – A549 cytotoxicity, counter-screen for Nrf2 inhibitors; A549 ARE-Fluc cells, CellTiter-Fluor viability, 18-24 h; actives 0.16% (n = 390,000); AID 504648; Potency, µM (top dose mostly 46 µM), actives largely listed as inhibitors
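A549 ARE-Fluc cells in 5% FBS OPTI-MEM, 5000 cells/well, rested 2 h then exposed to compounds in concentration-response for 18-24 h at 37 °C. Viability by CellTiter-Fluor fluorescence (Ex 405/Em 525) after 30 min; luciferase luminescence (BugLite, 15 min, RT) read afterwards.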
Nrf2 ARE act – activates Nrf2 signaling; AREc32 ARE-luciferase reporter (MCF7-derived line), luminescence, 24 h; Potency, µM (titrated, usually from 46.1 µM), usual class: activators; actives 0.31% (n = 410,000); also: nearly all actives have a fitted effect of over 65% in size
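Quantitative high-throughput format: AREc32 reporter cells, 1000 per well, received compound by pin transfer and were incubated 24 hr at 37 deg C, 5% CO2, before Steady-Glo luminescence detection.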
Each line names hits and unclear results; the compound was inactive in the other large screens. Shown are actives, neighbours in structure and some others; about 2.3% of the full set was active somewhere. Unless noted, calls follow the shape of the dose curve; as a rule, active = well fitted curve in the direction sought with a large enough effect; inconclusive = small, poorly fitted or top-dose-only effect, or another doubt; inactive = no such curve, though single readings can be large; an effect the other way counts as inactive or inconclusive.

Cn1nc(C(=O)Nc2cccc(Cl)c2)cc1C(=O)Nc1cccc(Cl)c1	Nrf2 block 13µM, A549 tox inconclusive
CCOC(=O)[C@@H]1[C@H]2COc3cc(OC)ccc3[C@H]2N2C(=O)N(c3ccc(C(F)(F)F)cc3)C(=O)[C@]12C	Nrf2 block 21µM (no result: Apoferritin bind)
CC(=O)c1c(C)oc2ccc(N(C(=O)Oc3ccccc3)S(=O)(=O)c3ccccc3)cc12	none (no result: Giardia kill)
O=[N+]([O-])c1ccccc1CN1CCN(S(=O)(=O)c2ccccc2)CC1	Nrf2 block 16µM (no result: Apoferritin bind)
CC(=O)c1c(C)[nH]c(C(=O)OCC(=O)N2CCN(S(=O)(=O)c3ccc(C)cc3C)CC2)c1C	Nrf2 block inconclusive
CC(C)Cn1c(-c2ccc(S(=O)(=O)N3CCCC3)cc2)csc1=Nc1ccccc1	Nrf2 block 16µM (no result: Giardia kill)
Cc1ccc(NC(=O)CCc2c(C)nc3cc(-c4ccccc4)nn3c2C)cc1F	Nrf2 block inconclusive (no result: Giardia kill)
O=C(CSc1nc2c([nH]c3ccccc32)c(=O)n1-c1ccc(Cl)cc1)N1CCCC1	none (no result: Giardia kill, Nrf2 block)
CCCCC(CC)C/C=C1\CC(C(=O)OCC)Oc2ccccc21 (configuration not stated) (tested in a mixture with another compound)	none (no result: IDH1 R132H inh, Giardia kill, Nrf2 block, A549 tox, Nrf2 ARE act)
COc1ccc(N2CCN(C(=O)Nc3cccc(C(F)(F)F)c3)CC2)cc1	Apoferritin bind inconclusive, Nrf2 block 21µM
CCC(C)(C)C(=O)Nc1ncc(S(=O)(=O)c2ccc([N+](=O)[O-])cc2)s1	Apoferritin bind inconclusive, Nrf2 block inconclusive
CC(Oc1ccc(Br)cc1Cl)C(=O)Nc1ccncc1 (configuration not stated)	Nrf2 block 20.6µM
COc1ccc(S(=O)(=O)N(C)C[C@@H]2OCc3cn(nn3)CCCC(=O)N([C@H](C)CO)C[C@H]2C)cc1	none (no result: Apoferritin bind, IDH1 R132H inh, Giardia kill, Nrf2 block, A549 tox)
Cc1sc(NC(=O)CN2CCCC2)nc1-c1ccc2c(c1)CCN2C(=O)c1cccc(F)c1	Nrf2 block 23µM, A549 tox inconclusive
Cc1ccc(S(=O)(=O)N2[C@@H](c3ccc(Br)cc3)C(C(=O)O)=CC[C@H]2c2ccc(C(C)C)cc2)cc1	Nrf2 block inconclusive, A549 tox inconclusive (no result: Apoferritin bind)
CCN(CC)C(=O)C1CCCN(c2ncnc3c2cnn3-c2ccc(Cl)cc2)C1 (configuration not stated)	Apoferritin bind inconclusive, Nrf2 block 21µM
CSc1ncc(Cl)c(C(=O)Nc2ccc(NC(C)=O)cc2)n1	none
Cn1c(=O)n(C)c2cc(N3CCCCC3)c(NC(=O)c3ccccc3)cc21	none
CCNc1cccc(S(=O)(=O)N2CCN(S(=O)(=O)c3ccc4c(c3)OCCO4)CC2)c1	Nrf2 block inconclusive (no result: Apoferritin bind, IDH1 R132H inh, Giardia kill, Nrf2 ARE act)
NC(=O)C1CCN(c2ccc(S(=O)(=O)N3CCC(Cc4ccccc4)CC3)cn2)CC1	Nrf2 block 1.6µM
CCc1c(C#N)c(SCCC(=O)Nc2ccc(F)cc2)nc2c1C(=O)CC(C)(C)C2	Apoferritin bind inconclusive, Nrf2 block 18µM, A549 tox inconclusive
CCC(C)(C)NC(=O)C(c1ccc(OC)cc1)N(C(=O)CCC(=O)Nc1cc(C)on1)c1cccc(F)c1 (configuration not stated)	Nrf2 block 5.8µM, A549 tox inconclusive
O=C1C=C(C#Cc2ccc(Oc3ccccc3)cc2)C[C@@H](c2ccc(F)cc2)C1	none (no result: Apoferritin bind, Giardia kill, Nrf2 block, A549 tox)
O=[N+]([O-])c1ccc(/C=N/n2c(CO)nc3ccccc32)s1	Giardia kill -106
COc1cccc(C2C(C#N)=C(NC(=O)CCc3ccccc3)Oc3ccc4ccccc4c32)c1 (configuration not stated)	none (no result: Apoferritin bind, IDH1 R132H inh, Giardia kill, Nrf2 ARE act)
O=C(N/N=C/C(Br)=C\c1ccccc1)c1n[nH]c2c1CCC2	Apoferritin bind inconclusive, Nrf2 block inconclusive, Nrf2 ARE act 14.1µM
CNc1sc(C(=O)c2ccccc2F)c(N)c1-c1nc2ccccc2s1	Nrf2 block inconclusive, Nrf2 ARE act 10µM
CCOc1ccc(S(=O)(=O)N2CCN(C(=O)COc3ccc(Br)cc3)CC2)cc1	Nrf2 block 16µM, A549 tox inconclusive (no result: Apoferritin bind)
CCOc1ccc(S(=O)(=O)N2CCCC(C(=O)N3CCN(c4ccccc4)CC3)C2)cc1 (configuration not stated)	Nrf2 block 23µM
Cc1ccc(C(=O)NC(=S)NNC(=O)c2ccccc2)cc1	Nrf2 block inconclusive
CCOC(=O)c1[nH]c2ccccc2c1NC(=O)c1ccccc1OCC	Nrf2 block inconclusive (no result: Giardia kill)
O=C(Nc1nc2ccc(F)cc2s1)C1=COCCO1	Nrf2 block inconclusive (no result: Apoferritin bind)
CN1CCN(C(=O)c2ccc3c(c2)N(Cc2ccc(Cl)cc2)C(=O)c2ccccc2S3(=O)=O)CC1	none (no result: Giardia kill)
CCN1CCN(c2ncc(C(=O)Nc3ccccc3C(=O)OC)c3ccccc23)CC1	A549 tox 18µM
O=C(Nc1cccc2ncccc12)c1ccc([N+](=O)[O-])o1	Giardia kill -80, Nrf2 ARE act inconclusive
CCOC(=O)c1cc(-c2ccc(C)cc2)n(CCC(=O)Nc2ccc(OC)c(OC)c2)c1C	Nrf2 block 18µM (no result: Giardia kill)
O=C(O)c1cc2ccccc2c(N=Nc2cccnc2)c1O	Giardia kill -82, Nrf2 block 18µM, A549 tox inconclusive
CC(=O)c1ccc(NC(=O)COc2ccccc2-c2nc(-c3ccc(C)cc3)no2)cc1	Nrf2 block 26µM (no result: Giardia kill)
O=C(CC1C(=O)NCCN1CC1CCCCC1)NCc1cccc(F)c1F (configuration not stated)	Apoferritin bind inconclusive
O=C(NNC(=S)NC(=O)c1ccc(Br)cc1)c1ccc([N+](=O)[O-])cc1	Nrf2 block 21µM
OC[C@@H]1[C@@H](c2ccc(F)cc2)C(c2ccc(F)cc2)=NN1c1ccccc1	none (no result: IDH1 R132H inh, Giardia kill, Nrf2 block, A549 tox, Nrf2 ARE act)
C=CC(=O)N1C/C(=C/c2ccccc2)C(=O)/C(=C\c2ccccc2)C1	Nrf2 block inconclusive, A549 tox inconclusive, Nrf2 ARE act inconclusive (no result: Apoferritin bind)
COc1c(C)cccc1C(=O)Nc1ccc(N2CCN(C(=O)c3ccccc3C)CC2)cc1	Nrf2 block 21µM
Cc1nn(Cc2cccc(F)c2)c(C)c1NC(=O)c1ccc(COc2ccccc2Cl)cc1	Nrf2 block 10µM, A549 tox inconclusive
COc1ccc(S(=O)(=O)N2CCN(c3nc(-c4ccccc4)nc4ccccc34)CC2)cc1	none (no result: Apoferritin bind, IDH1 R132H inh, Nrf2 ARE act)
CN(CC(=O)NCCc1ccc(S(N)(=O)=O)cc1)Cc1c(F)cccc1Cl	none
COc1cc(CNCCCSc2nnnn2C)cc(Br)c1OC	none (no result: Giardia kill)
COc1ccc2c(c1)CCc1c(C(=O)Nc3ccn(Cc4ccc(C)cc4)n3)noc1-2	Nrf2 block 16µM
Cc1ccc(/C=C/C(=O)N2CCc3ccccc32)o1	Nrf2 block inconclusive, Nrf2 ARE act 11µM
Clc1ccc(CNc2ncnc3[nH]ncc23)c(Cl)c1	Nrf2 block 23.1µM (no result: Apoferritin bind)
CC(=O)Nc1cccc(-c2ccnc3c2CC(C(=O)Nc2ccc(C(C)C)cc2)O3)c1 (configuration not stated)	none (no result: Apoferritin bind, IDH1 R132H inh, Giardia kill, Nrf2 block, A549 tox)
CCCCCCCCCCC/C=C\C/C=C\CCCC(=O)O	none (no result: IDH1 R132H inh, Giardia kill, Nrf2 block, A549 tox, Nrf2 ARE act)
COc1ccc(CCNC(=O)CCn2c(=O)c3ccccc3n(CC(=O)Nc3cccc(C)c3)c2=O)cc1OC	none (no result: Giardia kill)
